Results as given in publication PMC4336329 (PLoS ONE, 2015).
Out of some 310,000 compounds screened, about 14,000 (4.5%) showed an effect of 50% or more. Effects have a minus sign here. The full list was thinned out, with strong results kept by preference.

Target: human ether-à-go-go-related gene (hERG) potassium channel (human, UniProt Q12809)
Test: primary screen, population patch clamp on CHO cells stably expressing hERG; higher = less effect of the substance
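Note: peak tail current of the secondary pulse compared with the same well before compound.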

human ether-à-go-go-related gene (hERG) potassium channel, sequence (Q12809 whole entry, looked up): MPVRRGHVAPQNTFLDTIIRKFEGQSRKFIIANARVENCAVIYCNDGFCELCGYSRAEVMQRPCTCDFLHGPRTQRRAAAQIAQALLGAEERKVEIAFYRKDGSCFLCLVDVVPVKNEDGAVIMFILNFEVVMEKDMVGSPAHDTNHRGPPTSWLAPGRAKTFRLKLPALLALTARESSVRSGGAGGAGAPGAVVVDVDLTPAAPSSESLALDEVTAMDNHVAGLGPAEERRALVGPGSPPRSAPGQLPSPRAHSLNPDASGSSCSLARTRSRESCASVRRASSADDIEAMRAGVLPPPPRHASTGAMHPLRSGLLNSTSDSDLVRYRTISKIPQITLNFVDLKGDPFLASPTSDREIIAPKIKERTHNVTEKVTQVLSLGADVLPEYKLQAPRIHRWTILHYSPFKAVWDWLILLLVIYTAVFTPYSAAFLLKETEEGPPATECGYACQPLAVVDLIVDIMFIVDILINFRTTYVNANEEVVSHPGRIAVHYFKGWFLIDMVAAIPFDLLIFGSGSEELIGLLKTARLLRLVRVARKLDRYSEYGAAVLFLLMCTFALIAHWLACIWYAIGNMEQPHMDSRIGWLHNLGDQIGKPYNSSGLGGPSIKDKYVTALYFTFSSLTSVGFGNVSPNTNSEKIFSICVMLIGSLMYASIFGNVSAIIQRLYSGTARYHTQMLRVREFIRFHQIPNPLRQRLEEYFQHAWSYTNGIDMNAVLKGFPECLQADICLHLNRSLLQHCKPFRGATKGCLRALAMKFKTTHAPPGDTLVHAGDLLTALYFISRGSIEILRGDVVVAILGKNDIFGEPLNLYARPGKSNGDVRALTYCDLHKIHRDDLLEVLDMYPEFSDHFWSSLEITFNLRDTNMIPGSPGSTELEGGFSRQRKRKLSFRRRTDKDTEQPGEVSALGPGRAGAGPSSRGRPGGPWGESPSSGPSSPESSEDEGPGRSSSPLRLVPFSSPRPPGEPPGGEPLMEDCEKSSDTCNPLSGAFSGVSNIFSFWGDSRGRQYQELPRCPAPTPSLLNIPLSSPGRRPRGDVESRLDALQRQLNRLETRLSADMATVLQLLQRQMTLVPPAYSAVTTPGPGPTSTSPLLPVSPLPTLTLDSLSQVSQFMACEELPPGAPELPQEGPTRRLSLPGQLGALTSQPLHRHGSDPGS

Compound	hERG current change (%, negative = inhibition) at 10uM [%]
COc1cc(CNCCN2CCOCC2)ccc1OCc1ccccc1Cl.Cl	-45.7
CC1CCc2c(sc(NC(=O)c3ccccc3C(=O)O)c2C#N)C1 (stereo not shown)	-0.906
Cc1cccc(NC(=O)CN2C(=O)COc3ccc(Cl)cc32)c1C	8.74
CCOCCCN=Cc1c(O)n(Cc2ccccc2)c(=O)[nH]c1=O	-4.85
COc1ccc(/C=C/C(=O)NC(C)(C)C)cc1S(=O)(=O)N1CCOCC1	-15.2
CCC(CC)C(=O)NCCc1ccc(F)cc1	12.1
CC(C)Cc1nc(S(=O)(=O)c2ccc(Cl)cc2)c(N2CCOCC2)o1	-6.14
Cl.c1ccc(CCNCc2ccccc2)cc1	-9.4
O=C(Nc1cccc(F)c1)C1CCCCC1	-9.22
Cc1cc(C)n(-c2nc(C(=O)O)cs2)n1	17.7
O=C1CC2(CCCC2)C(=O)N1CN1CCN(S(=O)(=O)c2ccc(Cl)c(Cl)c2)CC1	3.53
CN(C)C1=NC[C@H](Cc2ccccc2)N1CCc1cccc(F)c1	-64.1
COc1ccc(CN2CCC(C(N)=O)CC2)cc1OCc1ccccc1.O=C(O)C(=O)O	-19.1
COc1ccc(S(=O)(=O)N2CCCCCC2)cc1C(=O)N(C)Cc1ccc(Cl)cc1Cl	-23.1
CCOC(=O)c1sc(NC(=O)COC(=O)CNC(=O)c2ccco2)c(C(=O)OCC)c1C	4.08
COc1c(O)cccc1[C@@H](O)C1CCN(CCc2ccc(F)cc2)CC1	-55.8
O=C(Cn1c(=O)oc2cc(S(=O)(=O)N3CCCC3)ccc21)N1CCc2ccccc2C1	-32.3
Cc1cc(C)cc(N(CCC(=O)Nc2nnc(C3CC3)s2)S(=O)(=O)c2ccc(Cl)cc2)c1	4.63
O=C(O)c1cccc2c1C(=O)c1ccccc1C2=O	19.7
CCOC(=O)CNC(=O)CN1CCC(c2nc3ccccc3[nH]2)CC1	13.7
CC(C)c1ccc(Nc2nnc(SCC(=O)c3nnc(-c4ccccc4)o3)s2)cc1	22.2
CCOC(=O)N1C=CC=C[C@@H]2[C@@H](N3C(=O)c4ccccc4C3=O)C(=O)N21	0.941

Compound	hERG current change (%, negative = inhibition) at 10uM [%]
O=C(c1ccco1)N1CCN(C(=O)c2ccc(COc3ccc(F)cc3)o2)CC1	-62.6
COc1ccc(/C=C/CN2CCCC(CO)(Cc3cccc(Cl)c3)C2)cc1 (stereo not shown)	-50.8
O=C(O)C(=O)O.O=[N+]([O-])c1cccc(CN2CCN(Cc3ccc(Br)cc3)CC2)c1	-72.4
CC(C)(C)c1ccc(S(=O)(=O)n2c(CN3CCOCC3)nc3ccccc32)cc1	3.73
C=CCNc1cnn(-c2ccc(C)cc2)c(=O)c1Sc1ccc(C)cc1	-79.4
CCc1ccc(S(=O)(=O)Nc2cc3c(cc2N2CCCCC2)n(C)c(=O)c(=O)n3C)cc1	-85.6
NCCNc1ccc([N+](=O)[O-])c2cccnc12	1.29
CCCC(O)(CCN1CCOCC1)c1ccc(Br)cc1.Cl (stereo not shown)	-20.7
Fc1ccccc1CNc1nc(-c2cccnc2)nc2ccccc12	17.8
OCCN1CCN(c2ncnc3c2c(-c2ccccc2)cn3-c2ccc(Br)cc2)CC1	-15.2
Cc1nc(NCCN2CCOCC2)c2oc3ccccc3c2n1.Cl	-31.5
Cc1cc(Cl)c2oc(C(=O)N3CCN(c4ccncc4)CC3)c(C)c2c1	-75.9
COc1ccc(NC(=S)NCc2cccnc2)cc1OC	5.8
O=C(CCc1ccccc1)NNC(=O)Nc1ccccc1	1.26
O=C(CSc1nc2ccccc2c(=O)n1CCCO)NC1CC1	-13.4
COc1ccc(NS(=O)(=O)c2cc3c(cc2C)NC(=O)CO3)c(OC)c1	-15.3
COCCNC(=O)c1sc2ncn(CC(=O)Nc3ccc(C)c(Cl)c3)c(=O)c2c1C	10.5
COCCCn1c(-c2cccc(Cl)c2)nc2c1c(=O)[nH]c(=O)n2Cc1ccccc1	-0.77
Cc1nc2ncccn2c1-c1csc(NCc2ccco2)n1	-51.8
COc1ccc(C(=O)Nc2cc(C)nn2-c2nc3ccccc3[nH]2)c(OC)c1	-5.95
CCOc1ccc(NC(=O)CSc2nccn2Cc2ccco2)cc1	-19.5
